Sampled rows, rich in hits. Any-hit rate of the full collection: about 3.3%.
ABHD5 PLIN5 PPI – ABHD5-PLIN5 protein interaction inhibition. Q00G26+Q8WTS1. Split G. princeps luciferase complementation, luminescence, 4 h. inhibition, % at 4 µM. 0.78% of 360,000 active. AID 602281;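 active means inhibition above the mean inhibition across every tested compound plus 3 SD, cut at about 22% in these data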
TLR4 MyD88 comp – TLR4-MyD88 interaction inhibition in cells; O00206+Q99836; HeLa CL3-4 TLR4/MyD88 BLA complementation, FRET ratio; inhibition, % at 8.4 µM; 0.18% of 200,000 active; in the data active means inhibition above about 25%
NOD2 RIPK2 PPI – blocks binding of human NOD2 to RIPK2. O43353. CHO BLA complementation NOD2-RIPK2, CCF4 ratio. inhibition, % at 4.98 µM. 0.38% of 360,000 active. AID 624267; in the data active means inhibition above about 21%
PRMT1 inh – PRMT1 (human) inhibition, primary screen | recombinant PRMT1, activity-based probe fluorescence polarization | Q99873 | 1.3% of 370,000 active | inhibition, % at 2.79 µM | AID 652257;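 active means inhibition above about 21% made by adding two undisclosed values, limit read from the data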
Target sequence (Q99873 whole entry, looked up): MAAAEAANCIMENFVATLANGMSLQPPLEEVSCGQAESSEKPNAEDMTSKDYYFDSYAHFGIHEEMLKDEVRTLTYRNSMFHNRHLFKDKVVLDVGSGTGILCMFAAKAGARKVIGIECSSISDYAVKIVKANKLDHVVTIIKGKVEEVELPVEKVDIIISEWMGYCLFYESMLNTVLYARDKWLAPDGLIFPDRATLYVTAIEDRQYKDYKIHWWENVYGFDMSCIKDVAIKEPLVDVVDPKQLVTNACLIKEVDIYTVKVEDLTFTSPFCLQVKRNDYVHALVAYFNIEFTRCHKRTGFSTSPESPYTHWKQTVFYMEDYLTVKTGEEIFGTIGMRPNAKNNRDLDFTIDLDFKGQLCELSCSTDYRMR
TLR9-MyD88 block – inhibitors of human TLR9-MyD88 binding; inhibition, % at 4.98 µM; CHO BLA complementation TLR9-MyD88, CCF4 FRET ratio; 0.21% of 340,000 active; Q9NR96+Q99836;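 active means inhibition above the mean over all tested compounds plus 3 SD, cut at about 21% in these data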
rCAG binder – r(CAG) repeat RNA binding; AID 651821; 1.3% of 370,000 active; inhibition, % at 3 µM; TO-PRO-1 dye displacement fluorescence;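 active means inhibition above the plate cutoff, the mean of all test compounds on that plate plus 3 SD, cut at about 35% in these data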;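 further: higher means more dye released from RNA so lower well fluorescence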
rCAG bind conf – r(CAG) RNA repeat binding, confirmation; 70% of 4,300 active; inhibition, % at 3 µM; AID 652065; TO-PRO-1 dye displacement fluorescence; shares compounds with rCAG binder;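 active means inhibition above a per-plate cutoff, the mean inhibition of sample wells plus 3 SD, cut at about 35% in these data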;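 further: loss of TO-PRO-1 fluorescence as compound displaces dye from 1x1 AA loop RNA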
DNA CAG counter – disrupts DNA CAG TO-PRO-1 complex, flagging rCAG hits | shares compounds with rCAG binder | d(CAG) DNA oligo TO-PRO-1 dye displacement, fluorescence | inhibition, % at 3 µM | 94% of 4,300 active;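 active means inhibition above its plate's cutoff, the mean test-well inhibition plus 3 SD, cut at about 4.8% in these data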;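 further: hits displace the dye from DNA and so lower well fluorescence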
dCAG dye DR – disrupts DNA CAG TO-PRO-1 complex in dose response. 20% of 250 active. shares compounds with rCAG binder. AID 686960. DNA CAG/GTC duplex TO-PRO-1 dye displacement fluorescence. IC50, µM; in the data active means IC50 below about 10 µM
Hits are given with their value; - = inactive; . = no result shown.

SMILES	ABHD5 PLIN5 PPI	TLR4 MyD88 comp	NOD2 RIPK2 PPI	PRMT1 inh	TLR9-MyD88 block	rCAG binder	rCAG bind conf	DNA CAG counter	others
O=C(NCCO)c1cc2ccccc2cc1O	-	-	-	-	-	-	.	.
CC(C)=CC(=O)OCC(=O)Nc1ccc(SC(F)F)cc1	-	-	-	-	-	-	.	.
Nc1nn2c(-c3ccccc3)cc(=O)[nH]c2c1N=Nc1ccc(O)cc1	-	-	-	-	-	-	.	.
N#Cc1c(C(F)(F)F)cc(-c2cccs2)nc1SC(C(=O)O)c1ccccc1 (stereo not given)	-	.	-	-	-	78	77	31	dCAG dye DR=-
CCc1oc2ccccc2c1C(=O)c1cc(Br)c(O)c(Br)c1	-	-	-	-	-	57	63	17
CN1c2ccccc2C(O)=C(C(=O)Nc2ccccc2)S1(=O)=O	-	-	-	-	-	-	.	.
COc1ccc(/C=C/C(=O)Nc2c(C(=O)O)[nH]c3ccccc23)cc1OC	-	.	-	-	-	38	-	7.0
OCCOc1ccc(CN2CCN(CCCc3ccccc3)C(CCO)C2)cc1 (stereo not given)	-	.	-	-	-	-	.	.
CC(Oc1ccc(Cl)cc1Cl)C(=O)NC1=NN(c2ccccc2)C(=O)C1 (stereo not given)	-	-	-	-	-	58	53	25
COc1cc(/C=C/c2ccc3cccc(O)c3n2)c(Br)cc1O	-	.	-	-	-	48	45	21
CCOc1cc(/C=C2\SC(=S)N(NC(=O)c3cccnc3)C2=O)ccc1O	-	-	-	-	.	-	.	.
CCc1nc(SCC(=O)c2cc(C)ccc2C)n[nH]1	-	-	-	-	-	-	.	.
c1ccc(CSC2=NCCCN2)cc1	-	-	-	-	-	-	.	.
Cc1ccc(NC(=S)NNc2ccc(C(=O)O)cc2[N+](=O)[O-])cc1C	-	.	-	-	-	35.4	-	10.1
CCNC(=O)C1(C)CCN(C(=O)c2ccc3c(c2)OCO3)C1 (stereo not given)	-	.	-	-	.	-	.	.
O=[N+]([O-])c1ccccc1S(=O)(=O)Nc1cccc(-c2ccc(N3CCOCC3)nn2)c1	-	.	-	-	-	-	.	.
O=C(O)COc1ccc(/C=C/c2nc(-c3ccccc3O)n[nH]2)cc1	-	.	-	-	-	-	.	.
N#Cc1c(-c2ccccc2)cc(-c2ccccc2)nc1SCC(=O)NCC(=O)O	-	.	-	-	-	41	37	10
CCC(C)n1c(NC(=O)c2ccccc2)c(C#N)c2nc3ccccc3nc21 (stereo not given)	-	-	-	-	-	38.1	68.2	30.9
CCc1nnc(NS(=O)(=O)c2ccc(NC(=O)/C=C/c3ccccc3Cl)cc2)s1	-	-	-	-	-	86	82	54
N#Cc1c(SCC(=O)Nc2cccc(C(F)(F)F)c2)sc2c(O)cc(=O)[nH]c12	-	.	-	21	-	52	35	15
CC1=Nc2cc(C(=O)O)ccc2Sc2ccc(Br)cc21	-	-	-	-	-	50.5	55.2	22.1
O=C(COc1ccccc1Cc1ccccc1)Nc1cccnc1	-	.	-	-	-	-	.	.
CC(=O)C1=NN(c2ccc(Cl)cc2)C(c2ccc3c(c2)OCO3)N(C(C)=O)N1C (stereo not given)	-	.	-	-	-	-	.	.
COc1ccccc1-c1cc(-c2ccccc2)nc(SCC(=O)O)c1C#N	-	.	-	-	-	47	37	9.6
SMILES	ABHD5 PLIN5 PPI	TLR4 MyD88 comp	NOD2 RIPK2 PPI	PRMT1 inh	TLR9-MyD88 block	rCAG binder	rCAG bind conf	DNA CAG counter	others
O=C(Nc1ccccc1C(=O)O)/C(=C/c1ccc(Cl)cc1Cl)NC(=O)c1ccco1	-	.	-	-	-	52.1	-	6.0
O=C(O)c1cccc(S(=O)(=O)N(Cc2ccccc2)c2ccc(Cl)cc2)c1	-	.	-	-	-	38.1	41.4	11.5
CC(=O)NS(=O)(=O)c1ccc(NC(=O)c2cc(-c3ccc(C)cc3)nc3ccccc23)cc1	-	-	-	-	-	53	35	9.3
O=C1CC(N2CCN(Cc3ccccc3)CC2)C(=O)N1c1ccccc1 (stereo not given)	-	-	-	-	-	-	.	.
COC(=O)[C@]1(Cc2ccccc2)N[C@H](CN(C)S(=O)(=O)c2ccc(-c3ccccc3)cc2)[C@@H]2C(=O)N(C)C(=O)[C@@H]21	-	.	-	-	-	-	.	.
O=C(NNC(=S)Nc1ccc(F)cc1)c1cccc([N+](=O)[O-])c1	-	.	-	-	-	-	.	.
O=C(Nc1ccc(S(=O)(=O)Nc2ncccn2)cc1)c1ccccc1NS(=O)(=O)c1ccc(Cl)cc1	-	.	-	-	-	42	66	26
O=C(Nc1ccccc1O)c1c(O)c2c([nH]c1=O)CCCC2	-	-	-	-	-	44	40	27
O=C(/C=C/c1ccccc1)Nc1scc(-c2ccccc2)c1C(=O)O	-	-	-	-	-	55	-	6.0
Cc1sc2c(c1C)C(O)=C(C(=O)Nc1ccccc1)S(=O)(=O)N2C	-	.	-	-	-	42.7	-	6.9
CCN(CC)S(=O)(=O)c1ccc(NS(=O)(=O)c2ccc(OC)c([N+](=O)[O-])c2)cc1	-	-	-	-	-	42.5	-	-
O=C(CSC1=NS(=O)(=O)c2cc(Cl)ccc2N1)Nc1cccc(F)c1	-	.	-	-	-	60	42	12
COc1cc(NS(=O)(=O)c2ccc(N/C=C(\C#N)c3nc4ccccc4o3)cc2)nc(OC)n1	-	-	-	-	-	68	67	31
Cc1cc(C)nc(OC(C(=O)O)C(OCCc2ccccc2)(c2ccc(F)cc2)c2ccc(F)cc2)n1 (stereo not given)	-	.	-	-	-	36	49	11
CC1(C(=O)NS(=O)(=O)Cc2ccccc2C(F)(F)F)CCN1C(=O)Cc1ccccc1 (stereo not given)	-	.	-	-	.	-	.	.
Cc1ncc(CO)c2c1Oc1nc(-c3ccccc3)nc(SCC(=O)Nc3cccc(O)c3)c1C2	-	.	-	-	-	58.1	-	16.9
COc1ccc2c3c(cccc13)OC2=O	-	.	-	-	-	-	.	.
Cc1ccc(S(=O)(=O)N2[C@@H](c3ccc(Cl)cc3)C(C(=O)O)=CC[C@H]2c2ccc(C(C)C)cc2)cc1	-	.	-	-	-	83	89	61
Cc1ccc(N2C(=O)N(CC(=O)Nc3ccc(C)c(C)c3)C(=O)C2C)cc1 (stereo not given)	-	.	-	-	-	-	.	.

Screens deposited in PubChem by The Scripps Research Institute Molecular Screening Center.
